# The full list was thinned out, with hits kept by preference.
# FECH inh – inhibitors of human ferrochelatase, primary screen, biochemical, purified FECH, Ni-mesoporphyrin absorbance. 20,000 tested, 3.3% active. Ni-mesoporphyrin absorbance 550 nm. AID 1671448, 2021. Ferrochelatase, mitochondrial (Homo sapiens), P22830. calls only at 10 µM (by protocol);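 active means enzyme reaction rate more than 3 SD below the solvent-only control wells on the same plate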;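 further: lower slope than DMSO wells means FECH inhibition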
# Target sequence (P22830 whole entry, looked up): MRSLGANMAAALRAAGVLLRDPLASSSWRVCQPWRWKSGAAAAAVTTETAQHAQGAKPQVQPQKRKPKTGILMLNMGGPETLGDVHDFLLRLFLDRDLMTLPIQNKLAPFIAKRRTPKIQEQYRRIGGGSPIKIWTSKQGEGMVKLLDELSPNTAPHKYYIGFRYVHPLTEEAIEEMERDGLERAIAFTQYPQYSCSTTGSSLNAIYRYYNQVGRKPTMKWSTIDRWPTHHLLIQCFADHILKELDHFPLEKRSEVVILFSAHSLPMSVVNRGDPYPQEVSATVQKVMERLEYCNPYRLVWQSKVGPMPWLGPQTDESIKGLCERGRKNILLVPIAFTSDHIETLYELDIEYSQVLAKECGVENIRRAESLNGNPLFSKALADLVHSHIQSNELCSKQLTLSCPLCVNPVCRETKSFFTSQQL
# * hit, by the source's call; i = inactive; + = active, no number.
SMILES,FECH inh
CCCNC(=O)CCc1nc(-c2cc3ccc(C)cc3[nH]c2=O)no1,i
CN1CCN(S(=O)(=O)c2ccc3c(c2)CCN3C(=O)CCC(=O)N2CCCCCC2)CC1,i
CCc1nc2nc(C)c(NC(=O)Nc3cccc(Cl)c3)c(=O)n2[nH]1,i
CCCc1cc(=O)n2[nH]c(CNc3c(C)cccc3C)nc2n1,i
Cc1ccc(NCc2cc(=O)n3[nH]c(-c4ccccc4C)nc3n2)cc1,+
CCc1cccc(C)c1NC(=O)CN1CCN(Cc2ccccc2C)S1(=O)=O,i
CCCc1ccc(S(=O)(=O)N2CCC(n3c(-c4ccccc4)nc4cccnc43)CC2)cc1,i
COc1cccc(C(=O)Nc2cccc(OCc3cc(=O)n4cc(Cl)ccc4n3)c2)c1,i
CC(C)(C)c1ccc(-c2nc3nc(CN4CCc5ccccc5C4)cc(=O)n3[nH]2)cc1,+
CCCc1cc(=O)n2[nH]c(CNc3ccccc3OC)nc2n1,+
Cc1ccc(-c2nc3cccnc3n2CCNS(=O)(=O)c2ccc(Cl)cc2)cc1,i
COc1cccc(C(=O)N(Cc2nc3nc(C)cc(C)n3n2)c2cccc(C)c2)c1,i
O=C(CN1CCOc2ccccc2C1)NCc1nnc2n1CCC2,i
Cc1ccc(C)c(NS(=O)(=O)c2ccc(N)c(S(N)(=O)=O)c2)c1,+
CCOc1ccc(Cn2c(CNS(=O)(=O)c3ccc(CC(C)C)cc3)nc3cccnc32)cc1,i
Cc1cccc(OCCN2CCCCC2CO)c1C (configuration not stated),+
Cc1cc(=O)n2[nH]c(NCc3ccc(C(=O)Nc4ccc(C)c(Cl)c4)cc3)nc2n1,i
CCc1ccc(CN(C)C(=O)[C@H](N)CC(C)C)nc1,i
Cc1cccc(NC(=O)Nc2c(C)nc3nc[nH]n3c2=O)c1,i
Cc1ccc(CN2CCN(CC(=O)Nc3ccc(C)cc3)S2(=O)=O)cc1,i
O=C(CN1CCCN(Cc2ccccc2Cl)S1(=O)=O)Nc1ccc(F)c(Cl)c1,+
O=S(=O)(NCc1nc2cccnc2n1C1CCCCC1)c1ccc(Cl)cc1,i
Cc1cc2nc(COc3ccc(Cl)cc3NC(=O)c3cccs3)cc(=O)n2o1,i
COc1cc(NC(=O)CCc2c(C)n(C)c3cc(-c4ccccc4OC)nn3c2=O)cc(OC)c1,i
Cc1cc(C(=O)N(C)C2Cc3ccccc3C2)nc(C)n1,i
SMILES,FECH inh
COc1ccc(CNc2nc3nc(CNc4ccc(C)cc4C)cc(=O)n3[nH]2)cc1,+
Cc1nsc(NC(=O)N2CCC(C(O)CCc3ccccc3)CC2)n1 (configuration not stated),i
CCCc1cc(=O)n2[nH]c(CNc3ccc(C)cc3)nc2n1,+
COC(=O)c1c(NC(=O)c2c(F)cccc2F)sc2c1CCN(C)C2,i
COc1ccccc1CNC(=O)CN(C)Cc1ncc(C)[nH]1,i
CCCNC(=O)c1ccc(Cn2c(=O)c3cc(OC)c(OC)cc3n(CC(=O)NC(C)CC)c2=O)cc1 (configuration not stated),i
Cn1c(=O)n(CCOc2ccccc2)c(=O)c2cnc(-c3cccs3)nc21,+
COc1ccc(CC(=O)Nc2ccc(Cl)c(N3CCCS3(=O)=O)c2)cc1OC,i
COc1ccc(CCNc2ncnc3oc4c(c23)CCCC4)c(OC)c1,i
Cc1ccc(C)c(S(=O)(=O)NCc2nc3cccnc3n2Cc2ccccc2)c1,i
CCOc1ccc(Nc2nc(NCCN(CC)CC)nc3c2cnn3-c2ccccc2)cc1,i
CC(=O)N1c2ccc(S(=O)(=O)N3CCOCC3)cc2CC1C(=O)N1CCOCC1 (configuration not stated),i
O=C1CN(Cc2cccc(Br)c2)S(=O)(=O)c2ccccc2N1Cc1ccccc1F,i
CC(=O)c1cccc(NC(=O)CN2CCCN(Cc3ccccc3Cl)S2(=O)=O)c1,i
CCOc1ccc(N2CC(NC(=O)C(C)(C)C)CC2=O)cc1 (configuration not stated),i
Cc1noc(C)c1CCCNC(=O)c1ccc(-c2ccccc2CO)nc1,i
CCCn1cnc2nc(CSc3ccccc3NC(=O)c3ccc(Cl)cc3)cc(=O)n21,+
O=C(NCc1ccccc1)c1nc[nH]c1C(=O)N1CCCCCC1,i
Cc1nc(CN2CCN(C(=O)CSc3nnc(C)s3)CC2)no1,i
Cc1ccc(NC(=O)CN2CCCN(Cc3cccc(F)c3)S2(=O)=O)cc1C,i
CCOc1ccc(C2CC(=O)Nc3snc(C)c32)cn1 (configuration not stated),i
O=C(CSc1cc(N2CCCCC2)ncn1)NC1CCCC1,+
CCc1c(C)nc2ncnn2c1Sc1ccc(NC(=O)c2cc(OC)c(OC)c(OC)c2)cc1,i
CCc1ccc(S(=O)(=O)NCc2nc3cccnc3n2Cc2ccc(F)cc2)cc1,i
CSc1nc(NCCCN2CCOCC2)c(C#N)c(-c2ccccc2)n1,i
COc1ccc(CNS(=O)(=O)c2cc(N3C(=O)CCS3(=O)=O)ccc2C)cc1OC,+
